About 83,000 compounds went through this panel and 20% of them were active in at least one assay; those are over-represented in the sample as a whole.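 The test compound was applied at a single concentration to cells in 96-well plates for 48 hours, and percent growth was recorded.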 Calls of active or inactive are those of the source. Rule for the calls: active = growth percent below 10; inactive = the rest.
Tests used:
Assay in all cases: NCI-60 one-dose screen, 48 h (100 = growth as untreated, 0 = no growth, -100 = all killed)
Settings in all cases: 10 µM unless noted
HCT-15 colon = tested on: HCT-15 colon
HT29 colon = tested on: HT29 colon
SNB-75 CNS = tested on: SNB-75 CNS
SNB-19 CNS = tested on: SNB-19 CNS
U251 CNS = tested on: U251 CNS
PC-3 prostate = tested on: PC-3 prostate
SK-MEL-5 melanoma = tested on: SK-MEL-5 melanoma
UACC-62 melanoma = tested on: UACC-62 melanoma
LOX IMVI melanoma = tested on: LOX IMVI melanoma
SK-MEL-28 melanoma = tested on: SK-MEL-28 melanoma
EKVX NSCLC = tested on: EKVX NSCLC
SN12C renal = tested on: SN12C renal
UO-31 renal = tested on: UO-31 renal
TK-10 renal = tested on: TK-10 renal
ACHN renal = tested on: ACHN renal
CAKI-1 renal = tested on: CAKI-1 renal
A498 renal = tested on: A498 renal
CCRF-CEM leukemia = tested on: CCRF-CEM leukemia
MOLT-4 leukemia = tested on: MOLT-4 leukemia

Measured: growth

COc1cc2ncnc(Nc3ccc(O)cc3)c2cc1OC
inactive: HCT-15 colon 95.8% | HT29 colon 68.2% | SNB-75 CNS 64% | SNB-19 CNS 77.7% | U251 CNS 83.6% | PC-3 prostate 91% | SK-MEL-5 melanoma 98.2% | UACC-62 melanoma 76.7% | LOX IMVI melanoma 92.2% | SK-MEL-28 melanoma 97% | EKVX NSCLC 66.3% | SN12C renal 62.2% | UO-31 renal 36.8% | ACHN renal 31.1% | CAKI-1 renal 43.4% | A498 renal 81.3% | CCRF-CEM leukemia 77.7% | MOLT-4 leukemia 75.3%
active: TK-10 renal 2.22%

Nc1ncnc2c1c(-c1cccc(OCc3ccccc3)c1)cn2C1CC(CN2CCC2)C1 (stereo not drawn)
inactive: HCT-15 colon 10.1% | SNB-19 CNS 32.1% | PC-3 prostate 27.4% | EKVX NSCLC 30.1% | SN12C renal 35.5% | TK-10 renal 28.4% | ACHN renal 18.7%
active: HT29 colon -39.8% | SNB-75 CNS -28.7% | U251 CNS -17.9% | SK-MEL-5 melanoma -96.7% | UACC-62 melanoma -55.9% | LOX IMVI melanoma -75% | SK-MEL-28 melanoma -69.6% | UO-31 renal -66.6% | CAKI-1 renal 7.5% | A498 renal -1.47% | CCRF-CEM leukemia 5.52% | MOLT-4 leukemia -14.5%

CCCCn1c(C)nc2ccc(Nc3nc(N4CCN(C)CC4)nc4nc[nH]c34)cc21
inactive: HCT-15 colon 110% | HT29 colon 90.9% | SNB-75 CNS 63.5% | SNB-19 CNS 95.6% | U251 CNS 82.9% | PC-3 prostate 84.2% | SK-MEL-5 melanoma 86.8% | UACC-62 melanoma 91.9% | LOX IMVI melanoma 83.9% | SK-MEL-28 melanoma 109% | EKVX NSCLC 96.9% | SN12C renal 87.3% | UO-31 renal 83.7% | TK-10 renal 104% | ACHN renal 106% | CAKI-1 renal 99.8% | A498 renal 71.7% | CCRF-CEM leukemia 90.5% | MOLT-4 leukemia 87.1%

Oc1ccc(C(c2ccc(O)cc2)C(Cl)(Cl)Cl)cc1
inactive: HCT-15 colon 93.4% | HT29 colon 110% | SNB-75 CNS 66.4% | SNB-19 CNS 99.9% | U251 CNS 106% | PC-3 prostate 75.2% | SK-MEL-5 melanoma 100% | UACC-62 melanoma 79.8% | LOX IMVI melanoma 87.6% | SK-MEL-28 melanoma 113% | EKVX NSCLC 82.5% | SN12C renal 84.8% | UO-31 renal 75.3% | TK-10 renal 105% | ACHN renal 92.3% | CAKI-1 renal 105% | A498 renal 87.5% | CCRF-CEM leukemia 76.5% | MOLT-4 leukemia 70.5%

C=CCN(/C=C1/C(=O)O[C@H](COC)[C@@]2(C)C1=C(O)C(=O)C1=C2[C@H](OC(C)=O)C[C@]2(C)C(=O)CC[C@@H]12)CC=C
inactive: HCT-15 colon 24.2% | HT29 colon 13.7% | SNB-19 CNS 26.2% | U251 CNS 21.1% | PC-3 prostate 18.6% | LOX IMVI melanoma 20.3% | SK-MEL-28 melanoma 24.4% | EKVX NSCLC 21.8% | SN12C renal 30.2% | ACHN renal 24.7% | CCRF-CEM leukemia 12.8%
active: SNB-75 CNS -25.3% | SK-MEL-5 melanoma 7.65% | UACC-62 melanoma -21% | UO-31 renal 3.12% | TK-10 renal 3.59% | CAKI-1 renal 8.92% | A498 renal -66.8% | MOLT-4 leukemia -2.31%

C[C@@]1(C(=O)Nc2ccc(F)nc2)CCCN1c1nc(Nc2cc(C3CC3)[nH]n2)c2cccn2n1
inactive: HCT-15 colon 26.5% | SNB-19 CNS 55.2% | U251 CNS 32.3% | PC-3 prostate 30.8% | SK-MEL-5 melanoma 48.1% | UACC-62 melanoma 17.5% | SK-MEL-28 melanoma 43.6% | EKVX NSCLC 46.2% | SN12C renal 34.6% | TK-10 renal 35.9% | ACHN renal 25.7% | CCRF-CEM leukemia 44% | MOLT-4 leukemia 30.3%
active: HT29 colon -31.8% | SNB-75 CNS -53.2% | LOX IMVI melanoma -35.5% | UO-31 renal 2.07% | CAKI-1 renal -17.7% | A498 renal -41.7%

COC(=O)[C@H](C)NC(=O)[C@@H](OC)[C@@H]1Cc2cc3cc(OC4CC(OC5CC(O)C(O)C(C)O5)C(O)C(C)O4)c(C)c(O)c3c(O)c2C(=O)[C@H]1OC1CC(OC2CC(OC3CC(C)(O)C(O)C(C)O3)C(O)C(C)O2)C(O)C(C)O1 (stereo partly drawn)
active: HT29 colon 3.99% | SNB-75 CNS -63.8% | SNB-19 CNS 8.48% | U251 CNS 7.45% | PC-3 prostate 8.21% | SK-MEL-5 melanoma -67.4% | UACC-62 melanoma -52.8% | LOX IMVI melanoma -27.4% | SK-MEL-28 melanoma -37.7% | UO-31 renal 5.72% | ACHN renal -1.98% | A498 renal -66.5% | MOLT-4 leukemia 0.969%
inactive: HCT-15 colon 19.3% | EKVX NSCLC 21.9% | SN12C renal 11.5% | TK-10 renal 13.1% | CAKI-1 renal 27.5% | CCRF-CEM leukemia 14.5%

Reference: PubChem BioAssay (NCI)
